Measured values published in PubChem BioAssay (NCI).
About 83,000 compounds went through this panel and 20% of them were active in at least one assay; those are over-represented in the sample as a whole.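 Growth was measured after 48 h exposure to one concentration of compound in 96-well plates. Values under 10 count as active.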 A number with no mark means an inactive call. Activity calls are given as the source filed them.

What was measured:
Assay in all cases: NCI-60 one-dose screen, 48 h (100 = growth as untreated, 0 = no growth, -100 = all killed)
NCI-H23 lung = conditions: 10 µM
HOP-92 NSCLC = conditions: 10 µM
K-562 leukemia = conditions: 10 µM
MDA-MB-231 breast = conditions: 10 µM
RXF 393 renal = conditions: 10 µM
M14 melanoma = conditions: 10 µM
HCT-15 colon = conditions: 10 µM
LOX IMVI melanoma = conditions: 10 µM
SK-MEL-28 melanoma = conditions: 10 µM
MOLT-4 leukemia = conditions: 10 µM
SR leukemia = conditions: 10 µM
SK-OV-3 ovarian = conditions: 10 µM
HS 578T breast = conditions: 10 µM
SW-620 colon = conditions: 10 µM
MDA-MB-468 breast = conditions: 10 µM unless noted
UO-31 renal = conditions: 10 µM
CAKI-1 renal = conditions: 10 µM
OVCAR-8 ovarian = conditions: 10 µM
T-47D breast = conditions: 10 µM
SNB-19 CNS = conditions: 10 µM

Row | SMILES | growth (NCI-H23 lung) | growth (HOP-92 NSCLC) | growth (K-562 leukemia) | growth (MDA-MB-231 breast) | growth (RXF 393 renal) | growth (M14 melanoma) | growth (HCT-15 colon) | growth (LOX IMVI melanoma) | growth (SK-MEL-28 melanoma) | growth (MOLT-4 leukemia) | growth (SR leukemia) | growth (SK-OV-3 ovarian) | growth (HS 578T breast) | growth (SW-620 colon) | growth (MDA-MB-468 breast) | growth (UO-31 renal) | growth (CAKI-1 renal) | growth (OVCAR-8 ovarian) | growth (T-47D breast) | growth (SNB-19 CNS)
1 | C[C@H]1[C@@H](CC(=O)N[C@@H](Cc2coc3ccccc23)B(O)O)O[C@@H]2OC3(C)CC[C@H]4[C@H](C)CC[C@@H]1[C@@]24OO3 | -65.9% (active) | -68.6% (active) | 4.86% (active) | -92% (active) | -88.4% (active) | -44% (active) | -62.3% (active) | -92.3% (active) | -49.4% (active) | 8.41% (active) | 17.4% | -22.9% (active) | -4.2% (active) | 2.66% (active) | -60.6% (active) | – | – | – | – | –
2 | CC[C@]12C=CCN3CC[C@@]4(c5ccc(OC)cc5N(C)[C@H]4[C@@](O)(C(=O)OC)[C@@H]1OC(=O)CCC[P+](C1CCCCC1)(C1CCCCC1)C1CCCCC1)[C@@H]32 | -4.73% (active) | -43.8% (active) | 3.31% (active) | -90.8% (active) | -70.3% (active) | – | – | -96% (active) | – | 2.35% (active) | 29.1% | -7.72% (active) | -33% (active) | 3.91% (active) | – | 76.8% | -8.49% (active) | – | – | –
3 | C[C@H]1[C@H](OC(=O)CCC(=O)N(CCCc2cn(-c3ccc([N+](=O)[O-])cc3)nn2)CCNc2ccnc3cc(Cl)ccc23)O[C@@H]2OC3(C)CC[C@H]4[C@H](C)CC[C@@H]1[C@@]24OO3 | 43.4% | 24.9% | 8.36% (active) | 50.2% | 26.1% | 45.3% | 15.8% | 21.7% | – | 2.71% (active) | -15.2% (active) | 98.2% | 52.8% | 38% | 31.2% | 18.3% | 37.4% | 23.7% | 37.1% | –
4 | CC12OOC(C)(OO1)C2CCC(=O)OCCNc1ccnc2cc(Cl)ccc12 (stereo not given) | 4.36% (active) | -27.2% (active) | 3.42% (active) | 91.5% | -15.7% (active) | 14.6% | -73.2% (active) | -92.1% (active) | – | 26.1% | -27% (active) | – | 95.2% | 7.3% (active) | – | -97.2% (active) | -79.4% (active) | – | 16.5% | 97.6%
5 | COCCOCCOCCOc1ccc(-n2cc(CCCN(CCNc3ccnc4cc(Cl)ccc34)C(=O)CCC(=O)O[C@@H]3O[C@@H]4OC5(C)CC[C@H]6[C@H](C)CC[C@@H]([C@H]3C)[C@@]46OO5)nn2)cc1 | 47.9% | 19.3% | 17.2% | 73.5% | 33.6% | 34.8% | – | 1.51% (active) | – | 7.21% (active) | -5.07% (active) | 76.1% | 34.9% | 30% | 44.9% | – | 39.7% | – | – | 56.3%
6 | O=C(NC([Se])=NC1CCCCC1)c1ccccc1 | 19% | 112% | 59.2% | – | 20.5% | 69.8% | 44% | – | – | 57.4% | 51.4% | 5.33% (active) | – | – | 55% | 6.45% (active) | 32.4% | 40.9% | – | –
7 | O=C(/C=C/c1ccc(Cl)cc1Cl)c1nc2ccccc2n1Cc1ccc(Br)cc1 | 72.3% | 65.8% | 53.5% | – | 58.2% | 78.4% | 46.6% | – | – | 15.4% | 14.4% | 92.9% | – | – | 48.9% | – | 65.1% | – | 44.4% | 74.8%
8 | O=C(/C=C/c1ccccc1Cl)c1nc2ccccc2n1Cc1ccc(F)cc1 | -78.2% (active) | -65.4% (active) | -25.9% (active) | – | -97.8% (active) | -79.4% (active) | – | – | -86.2% (active) | -16.2% (active) | -27.9% (active) | 8.31% (active) | – | – | -94.1% (active) | -99.6% (active) | – | – | – | -79.2% (active)
9 | CC[C@@]12CC(C(=O)OC)=C3Nc4cc5c(cc4[C@@]34CCN(C[C@H]3O[C@H]31)[C@@H]24)[C@@H]1[C@H](O5)[C@@H](O)[C@@]2(CC)CC(C(=O)OC)=C3Nc4cc(OC)ccc4[C@@]34CCN1[C@@H]24 | 1.41% (active) | 21.2% | 2.66% (active) | 18% | -37.8% (active) | 28.7% | -38.1% (active) | -64.9% (active) | 27.1% | -4.22% (active) | -16.2% (active) | – | -6.21% (active) | 16.3% | -56.3% (active) | – | – | 25.5% | – | 21.3%
10 | C[C@H]1[C@@H](Oc2ccc(-c3cn(-c4ccnc5cc(Cl)ccc45)nn3)cc2)O[C@@H]2OC3(C)CC[C@H]4[C@H](C)CC[C@@H]1[C@@]24OO3 | 28.4% | 29.4% | 22.2% | 49.4% | 52.3% | 31.8% | 12.8% | 10.9% | 33.3% | 17.5% | 12.2% | – | 32.5% | 27% | 36.9% | – | – | 16% | – | –
11 | CC[C@]12C=CCN3CC[C@@]4(c5ccc(OC)cc5N(C)[C@H]4[C@@](O)(C(=O)OC)[C@@H]1OC(=O)CCC[P+](c1ccc(F)cc1)(c1ccc(F)cc1)c1ccc(F)cc1)[C@@H]32 | 35.5% | -6.2% (active) | 21.6% | 22% | -10.4% (active) | 21.5% | – | 31% | – | 37.1% | 42.6% | – | 19.1% | 45.3% | -74.6% (active) | – | 73.1% | – | – | –
12 | CCOP(=O)(OCC)C(NC(C)=O)C(=O)SCCN (stereo not given) | 101% | 108% | 100% | 99.2% | – | 106% | – | 92.1% | – | 105% | 98.4% | – | 100% | 112% | 124% | – | 101% | – | – | –
13 | COc1cc2cc(C(=O)N3C[C@@H](CCl)c4c3cc(OC(=O)N3CCN(C)[C@@H]5CSSC[C@H]53)c3ccccc43)[nH]c2c(OC)c1OC | -80.6% (active) | -40.2% (active) | -6.55% (active) | -51.3% (active) | -93.8% (active) | -76.2% (active) | -18.7% (active) | -90.2% (active) | – | -27.3% (active) | -13.9% (active) | – | -36% (active) | -9.04% (active) | -86.3% (active) | -52% (active) | – | -30.2% (active) | -11.8% (active) | -15.4% (active)
14 | COC(=O)c1ccc(-n2cc(CCCN(CCNc3ccnc4cc(Cl)ccc34)C(=O)CCC(=O)O[C@@H]3O[C@@H]4OC5(C)CC[C@H]6[C@H](C)CC[C@@H]([C@H]3C)[C@@]46OO5)nn2)cc1 | 40.4% | 18.6% | 5.64% (active) | 62.8% | 34.2% | 47.1% | – | 8.12% (active) | – | -13.5% (active) | -10% (active) | 85.6% | 49.6% | 31.6% | 33.3% | 19.6% | 44.5% | – | – | 63.7%
15 | CC[C@]12C=CCN3CC[C@@]4(c5ccc(OC)cc5N(C)[C@H]4[C@@](O)(C(=O)OC)[C@@H]1OC(=O)CCCC[P+](c1ccc(OC)cc1)(c1ccc(OC)cc1)c1ccc(OC)cc1)[C@@H]32 | -90.7% (active) | -74.5% (active) | 1.01% (active) | -97.4% (active) | -90.4% (active) | -89.8% (active) | – | -96.4% (active) | -96.8% (active) | -26.2% (active) | 23.2% | -82.5% (active) | -67.5% (active) | -88.7% (active) | -92.7% (active) | 15.5% | – | -90.2% (active) | -46.6% (active) | –
16 | COCCOCCOCCOc1ccc(-n2cc(-c3ccc(O[C@H]4O[C@@H]5OC6(C)CC[C@H]7[C@H](C)CC[C@@H]([C@H]4C)[C@@]57OO6)cc3)nn2)cc1 | 27.2% | 83.2% | 28.6% | 79.9% | 69.4% | – | 12.7% | 36.1% | – | 21.2% | 33.8% | 84% | 43.9% | 27.7% | 13.3% | – | 25% | 22.2% | 17.3% | 64%
17 | C#CCCCN(CCNc1ccnc2cc(Cl)ccc12)C(=O)CCC(=O)O[C@@H]1O[C@@H]2OC3(C)CC[C@H]4[C@H](C)CC[C@@H]([C@H]1C)[C@@]24OO3 | 35.7% | 27.3% | 13% | 64.2% | 34.3% | 37.7% | 12.1% | -40.9% (active) | 44.1% | -4.65% (active) | -21.9% (active) | – | 44.1% | 33.2% | -3.36% (active) | – | – | 17% | 27.9% | 56.5%
